High-throughput results (PubChem)
Gli-Sufu antag = blocks Gli-Sufu signaling in a luciferase reporter. inhibition, % at 5 µM. AID 588413. actives 0.74% (n = 340,000). Sufu-KO-LIGHT fibroblasts, Gli luciferase reporter luminescence;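 active = inhibition above about 55%, limit read from the data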;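 also: 0% = DMSO-treated cells and 100% = wells with medium but no cells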
Mdm2-MdmX inh = disrupts the human Mdm2-MdmX interaction. inhibition, % at 8 µM. AID 485346. SaOS-2 split-luciferase Mdm2/MdmX complementation, luminescence. actives 3% (n = 330,000);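 active = inhibition of at least 50% at 8 µM in the primary screen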
aSyn UTR inh = 5' untranslated region of α-synuclein, MLPCN primary screen. alpha-synuclein 5'UTR reporter, inhibitor activity. inhibition, % (tested at 7.5 µM). actives 0.82% (n = 300,000). AID 1813; in the data active = inhibition above about 60%;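 also: H4 neuroglioblastoma cells stably carrying SNCA 5'UTR luciferase fusion; 0% = DMSO wells and 100% = positive control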
697 NFkB inh = inhibitors of the PMA/ionomycin-induced NF-kB reporter in 697 B cells; 697 B-cell NF-kB luciferase reporter, 16 h; inhibition, % at 4 µM; actives 0.33% (n = 330,000); in the data active = inhibition above about 35%
Jurkat NFkB inh = lowers PMA/ionomycin-induced NF-kB signal in Jurkat cells; PMA/ionomycin-induced NF-kB luciferase reporter, luminescence; inhibition, % at 4 µM; actives 0.53% (n = 330,000); AID 435003; in the data active = inhibition above about 50%
KLF5 inh = kruppel-like factor 5 inhibition; inhibition, % at 5 µM; DLD-1 KLF5 promoter-luciferase reporter, luminescence; AID 1700; actives 0.23% (n = 290,000);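 active = inhibition above a per-plate limit of that plate's mean compound inhibition plus 3 SD, cut at about 60% in these data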;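 also: 0% = DMSO wells and 100% = LY294002 at 200 µM; higher means less KLF5 promoter-driven luciferase light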
Mdm2-MdmX conf = confirmation of human Mdm2/MdmX interaction inhibitors; shares compounds with Mdm2-MdmX inh; Mdm2-MdmX binding, luminescent assay; inhibition, % at 8 µM; actives 55% (n = 10,000); AID 489028; in the data active = inhibition above about 40%
FLuc counter = full-length luciferase inhibition in Mdm2/MdmX counter-screen; shares compounds with Mdm2-MdmX inh; SaOS-2 full-length luciferase counterscreen, luminescence; actives 77% (n = 6,200); inhibition, % at 8 µM;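 active = mean inhibition at 8 µM reaching about 37%, which flags the compound as non-specific, limit read from the data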;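 also: p53-null SaOS-2 cells with luciferase driven by a doxycycline-inducible promoter; compound on cells about two nights before reading with doxycycline added after day one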
Starred values were filed as active, the others as inactive; ? = inconclusive; . = no result given. In the library only some 4.1% were active in any assay of this set; here they are far more common.

SMILES | Gli-Sufu antag | Mdm2-MdmX inh | aSyn UTR inh | 697 NFkB inh | Jurkat NFkB inh | KLF5 inh | Mdm2-MdmX conf | others
O=C(O)c1ccccc1OC(C(=O)Nc1cc(Cl)cc(Cl)c1)c1ccccc1 (stereo not given) | 28 | 76* | 44 | 7 | -4 | -4 | 26
COc1ccc(CCNC(=S)Nc2cccc3ccccc23)cc1 | -3 | 64* | -29 | -8 | -2 | -5 | 33
CC1CCc2c(sc(NC(=O)CCc3nc4ccccc4c(=O)[nH]3)c2C#N)C1 (stereo not given) | 32 | 72* | . | 9 | 6 | . | 71* | FLuc counter=60*
COc1ccc(CCC(=O)NCC(=O)OCc2ccccc2)cc1 | 6 | 20 | 14 | 9 | 4 | -34 | .
Fc1ccc(-[n+]2nc(Nc3ccccc3)sc2-c2c(Cl)cccc2Cl)cc1 | 36 | 67* | -15 | -67 | 2 | -15 | 24 | FLuc counter=48*
Cc1ccc2nc(-c3ccccn3)cc(C(=O)NC3CCN(C)CC3)c2c1 | . | . | -29 | . | . | -9 | .
COc1ccc(-c2csc(N3CCN(c4cc(C)nc5ccccc45)CC3)n2)cc1OC | 21 | 96* | 37 | -15 | 30 | -13 | 58* | FLuc counter=74*
C1CCC(c2nn3c(-c4n[nH]c5c4CCC5)nnc3s2)CC1 | -4 | 29 | ? | -5 | -4 | -21 | .
COc1ccccc1-c1cc(C(F)(F)F)nc(S(=O)(=O)CCCC(=O)Nc2cccnc2Cl)n1 | -1 | . | . | . | . | -18 | .
O=C(Cc1sc(-c2ccccc2)nc1-c1ccccc1)Nc1ccc(Cl)cc1 | 7 | 59* | 13 | 4 | 0 | -31 | 6
CCN1C(=O)[C@H]2[C@@H](c3ccc(-c4ccc(F)cc4)c(OC)c3)N[C@@](Cc3ccccc3)(C(=O)OC)[C@H]2C1=O | -5 | 58* | . | 28 | 0 | . | 19
CC(C)(C)C1CCC2(CC1)C(C#N)=C(SCC(=O)Nc1ccccc1)NC(=O)C2C#N (stereo not given) | 16 | 92* | 8 | 7 | 7 | -2 | 75* | FLuc counter=59*
CCc1nc2ccc(C(=O)N3CCN(c4cccc(OC)c4)CC3)cc2nc1CC | -22 | 64* | 20 | 5 | -7 | 8 | 39 | FLuc counter=63*
CCOc1ccc(S(=O)(=O)N2CCN(C(=O)c3cc(C4CC4)nn3-c3ccccc3)CC2)cc1 | 0 | 46 | . | -4 | 12 | . | .
CN1C[C@@H]2[C@@H]3C(=O)N(Cc4ccccc4)C(=O)[C@@H]3[C@](Cc3ccccc3)(C1=O)N2C(=O)c1ccc(Cl)cc1 | -8 | . | . | . | . | . | .
Cc1nn(CC(=O)Nc2ccc(S(N)(=O)=O)cc2)c(=O)c2ccccc12 | -5 | -29 | -14 | 1 | -5 | 3 | .
CCN(C(=O)CSc1nnc(SC(C)C)s1)C1CCS(=O)(=O)C1 (stereo not given) | -2 | 1 | . | 22 | 0 | . | .
c1ccc(-c2ccc3ccccc3n2)cc1 | -73 | -25 | -191 | -83 | -92 | . | .
Cc1ccc2c(C(=O)CCl)c(C)[nH]c2c1 | 3 | 92* | 5 | 7 | 11 | -15 | 77* | FLuc counter=60*
COc1ccc2[nH]c3c(c2c1)CCN1C(=O)C(CC(=O)NC/C=C(\C)CCC=C(C)C)C[C@H](C(=O)N(C(C)C)C(C)C)[C@@]31C (stereo not given in full) | 3 | 84* | . | 5 | . | . | 8
Cc1cccc(NC(=O)CCC2CCN(C(=O)c3ccc(C)s3)CC2)c1 | 14 | 17 | 30 | 10 | 2 | 0 | .
Cc1ccc2[nH]cc(C(=O)CCl)c2c1 | -7 | 82* | 6 | -23 | 24 | -5 | 67* | FLuc counter=58*
CCn1c(=O)c(C(=O)Nc2ccccc2S(N)(=O)=O)c(O)c2ccccc21 | -18 | 56* | -39 | -31 | -4 | -65 | 3
CCC(=O)Nc1ccc(-c2cc(-c3ccccc3)nc(-c3ccc(NC(=O)CC)cc3)n2)cc1 | 10 | 84* | 2 | -27 | 2 | 10 | 38 | FLuc counter=64*
CC(=O)n1c2ccccc2c2ccccc21 | 8 | 2 | -7 | 11 | 10 | -27 | .
SMILES | Gli-Sufu antag | Mdm2-MdmX inh | aSyn UTR inh | 697 NFkB inh | Jurkat NFkB inh | KLF5 inh | Mdm2-MdmX conf | others
O=C(O)CN1C(=O)/C(=C/c2ccccc2Cl)Oc2ccccc21 | 4 | -9 | 6 | 2 | 1 | -16 | .
CCCCn1c(N)c(N(CC(C)C)C(=O)C2CCCO2)c(=O)[nH]c1=O (stereo not given) | 1 | -5 | -9 | 13 | -1 | . | .
CCN(CC)c1ccc(S(=O)(=O)N2CCOCC2)cc1NC(=O)CSc1ccccc1 | 12 | -7 | -7 | -24 | 5 | . | .
C[C@H]1CN([C@@H](C)CO)C(=O)Cc2cc(NC(=O)CCC(F)(F)F)ccc2O[C@H]1CN(C)Cc1ccc(-c2ccccc2)cc1 | 3 | 55* | . | -21 | -9 | . | 24
Nc1nonc1-c1nc2ccccc2n1Cc1ccc(F)cc1Cl | 5 | 62* | -24 | 3 | 20 | 14 | 49* | FLuc counter=83*
O=S(=O)(Nc1cccc2cccnc12)c1ccc(S(=O)(=O)N2CCCC2)cc1 | 20 | 83* | 45 | 8 | -14 | 7 | 53* | FLuc counter=37*
CC=Cc1cc(OC)c2c(c1)C(C)C(c1ccc(O)c(OC)c1)O2 (stereo not given) | 0 | . | . | . | . | . | .
CS(=O)(=O)c1nc(-c2ccccc2)cc(-c2ccccc2)c1C#N | 4 | 100* | 11 | 13 | -30 | -10 | 27
COC(=O)c1sc2nc3c(c(-c4cccs4)c2c1N)CCCC3 | -10 | 18 | 30 | -13 | -10 | -18 | .
CCOC(=O)c1c(NC(=O)CN2C(=O)C(=O)N(C(C)C)C2=O)sc(C)c1CC | 8 | 22 | . | 9 | 1 | . | .
CCOC(=O)c1cnc(Nc2nc3ccccc3o2)nc1C | 40 | 57* | 86* | -23 | 24 | -110 | 58* | FLuc counter=44*
COc1cc(NC(=O)CNC(c2ccccc2)c2ccccc2)cc(OC)c1OC | 12 | 10 | -5 | -16 | -16 | -22 | .
CC(C)[C@H](NC(=O)N1CC(=O)Nc2ccccc21)C(=O)Nc1nccs1 | -15 | 11 | 12 | -9 | 11 | -2 | .
O=C(CSc1ccc(-c2ccccn2)nn1)N1CCCC1 | -10 | 30 | -34 | 8 | -11 | -31 | .
Cc1ccc(NC(=O)CN(C)C(=O)c2nn(C)c(=O)c3ccccc23)cc1 | 3 | 7 | -7 | 22 | 14 | -39 | .
